{
  "source": "ChEMBL document CHEMBL3988442",
  "about": "“University of Dundee, Small-Polar-MMV Screening Library” (2021)",
  "data": [
    {"biological_target": "T1, Tyrosyl-tRNA synthetase, putative (Trypanosoma cruzi (strain CL Brener)) (UniProt Q4DSP6)", "T1 sequence (whole entry)": "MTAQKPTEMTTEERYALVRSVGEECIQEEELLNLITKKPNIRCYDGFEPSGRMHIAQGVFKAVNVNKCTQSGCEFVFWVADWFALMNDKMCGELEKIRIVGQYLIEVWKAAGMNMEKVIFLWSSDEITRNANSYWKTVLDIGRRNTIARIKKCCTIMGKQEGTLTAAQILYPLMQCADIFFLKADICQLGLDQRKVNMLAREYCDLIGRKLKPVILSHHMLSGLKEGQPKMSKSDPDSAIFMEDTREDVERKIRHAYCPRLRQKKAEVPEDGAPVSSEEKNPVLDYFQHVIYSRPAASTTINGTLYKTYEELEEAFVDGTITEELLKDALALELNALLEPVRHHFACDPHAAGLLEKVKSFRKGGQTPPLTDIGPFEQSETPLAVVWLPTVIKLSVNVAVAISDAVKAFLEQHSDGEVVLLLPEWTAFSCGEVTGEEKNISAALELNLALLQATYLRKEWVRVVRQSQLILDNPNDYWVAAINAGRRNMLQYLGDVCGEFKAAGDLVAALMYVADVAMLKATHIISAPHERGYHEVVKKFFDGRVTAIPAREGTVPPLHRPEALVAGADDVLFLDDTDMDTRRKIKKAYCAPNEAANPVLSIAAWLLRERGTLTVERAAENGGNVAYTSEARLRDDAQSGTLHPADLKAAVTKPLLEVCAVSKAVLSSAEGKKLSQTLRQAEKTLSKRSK", "assay": "Trypanosoma cruzi tyrosyl tRNA synthetase (TcYRS) _High Tyrosine SOP", "format": "functional", "set-up": "scale not given: in the data most compounds retested in dose-response had high values", "conditions": "30 µM", "units": {"Percent Effect": "%"}, "values": [
      {"smiles": "Cc1ncsc1C(=O)N(C)CCc1ccncc1", "Percent Effect": 2.45},
      {"smiles": "O=C(O)c1ccc(F)c(S(=O)(=O)Nc2c(F)cccc2-n2cccn2)c1", "Percent Effect": 4.92},
      {"smiles": "Cn1cnc2c1C(COCc1cccnc1)N(Cc1ccccn1)CC2", "note": "(stereo not given)", "Percent Effect": 4.17},
      {"smiles": "Cc1cc(CN2CCCC(C)(CO)C2)ccc1F", "note": "(stereo not given)", "Percent Effect": -1.07},
      {"smiles": "CCS(=O)(=O)CC(=O)NC(c1ccc(F)cc1)C1CCCC1", "note": "(stereo not given)", "Percent Effect": 3.19},
      {"smiles": "O=C(Nc1cccc(CN2CCOC2=O)c1)N1CCOCC1", "Percent Effect": 2.1},
      {"smiles": "CC(C)c1cc(NC(=O)c2ccc(C(=O)NC(C)(C)C)cc2)[nH]n1", "Percent Effect": 6.8},
      {"smiles": "CN(C)C(=O)CN1CCCCC1c1nc(N)ncc1-c1cccc(F)c1", "note": "(stereo not given)", "Percent Effect": 4.25},
      {"smiles": "CCN1CC(C(=O)NC(C)(C)CC(C)(C)C)CC1=O", "note": "(stereo not given)", "Percent Effect": 5.38},
      {"smiles": "CC(C)CS(=O)(=O)CC(=O)N(C)Cc1ccc(OC(F)F)cc1", "Percent Effect": -0.529},
      {"smiles": "Cc1ccc(C(=O)Nc2cn[nH]c2)cn1", "Percent Effect": 1.47},
      {"smiles": "CSc1nccn1-c1cccc(C(=O)NCc2nnc(C)n2C)c1", "Percent Effect": 6.4},
      {"smiles": "CN(Cc1cnn(C)c1)C(=O)Cn1c(CS(C)(=O)=O)nc2ccccc21", "Percent Effect": 5.32},
      {"smiles": "CC1CN(Cc2nccn2C)CCN1c1ccc2nncn2n1", "note": "(stereo not given)", "Percent Effect": 5.83},
      {"smiles": "O=C(CCn1cccn1)N1CCN(CC(F)F)CC1", "Percent Effect": 9.9},
      {"smiles": "Cc1noc(C(C)C)c1C(=O)N1CCCN(Cc2cscn2)CC1", "Percent Effect": 7.62},
      {"smiles": "CS(=O)(=O)CCNC(=O)C1(c2cccc(Cl)c2)CCCCC1", "Percent Effect": -4.21},
      {"smiles": "CCc1n[nH]c(C2CN(C(=O)c3ccsc3)CCO2)n1", "note": "(stereo not given)", "Percent Effect": -2.86},
      {"smiles": "CN(C)C(=O)N1C[C@@H]2CC[C@H](C1)N(C(=O)CCCn1cncn1)C2", "Percent Effect": 8.99},
      {"smiles": "CN1CCN(C2CCN(CC(=O)NCC(F)(F)F)CC2)C1=O", "Percent Effect": 3.45}
    ]}
  ]
}
